# Data taken from the supplement of paper PMC9694430.
# What was measured:
# Experiment in all cases: thermal shift delta Tm vs DMSO control; higher = stronger stabilization (binding)
# Details in all cases: 12.5 µM; protein concentration 2 µM
# [1] = system: LOC_OS01G01410-cb001
# Procedure, shortened: (§1)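 Heating from 25°C to 95°C at 0.05°C/s, fluorescence was recorded for 19.5 μl wells of 2 μM E. coli-expressed, purified rice kinase domain in 100 mM potassium phosphate pH 7.5, 150 mM NaCl, 10% glycerol and 5 × SYPRO Orange with compound in DMSO. Boltzmann fits gave melting temperatures for this differential scanning fluorimetry assay. The shift reported is the mean of three replicates against the DMSO-only protein.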
# [2] = system: LOC_OS01G02750-cb003
# Procedure, shortened: as §1
# [3] = system: LOC_OS01G10900-cb004
# Procedure, shortened: as §1
# [4] = system: LOC_OS01G13800-cb001
# Procedure, shortened: as §1
# [5] = system: LOC_OS01G14860-cb001
# Procedure, shortened: as §1
# [6] = system: LOC_OS01G21960-cb002
# Procedure, shortened: as §1
# [7] = system: LOC_OS01G39600-cb002
# Procedure, shortened: as §1
# [8] = system: LOC_OS01G48390-cb002
# Procedure, shortened: as §1
# [9] = system: LOC_OS01G51400-cb002
# Procedure, shortened: as §1
# [10] = system: T1, LOC_OS01G52050-cb004
# T1 sequence (whole entry): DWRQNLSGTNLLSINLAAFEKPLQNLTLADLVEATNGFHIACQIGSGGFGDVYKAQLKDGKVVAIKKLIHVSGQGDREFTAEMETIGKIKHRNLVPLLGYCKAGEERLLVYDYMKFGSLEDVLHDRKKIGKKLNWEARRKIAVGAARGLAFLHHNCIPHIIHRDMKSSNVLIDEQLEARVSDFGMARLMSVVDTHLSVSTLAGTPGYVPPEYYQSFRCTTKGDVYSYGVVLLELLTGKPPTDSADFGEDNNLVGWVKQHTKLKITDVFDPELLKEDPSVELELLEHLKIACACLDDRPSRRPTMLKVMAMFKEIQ
# Procedure, shortened: as §1
# [11] = system: LOC_OS01G57100-cb003
# Procedure, shortened: as §1
# [12] = system: LOC_OS01G60330-cb001
# Procedure, shortened: as §1
# [13] = system: LOC_OS01G60700-cb002
# Procedure, shortened: as §1
# [14] = system: LOC_OS01G63280-cb003
# Procedure, shortened: as §1
# [15] = system: LOC_OS01G67340-cb003
# Procedure, shortened: as §1
# [16] = system: LOC_OS01G70970-cb002
# Procedure, shortened: as §1
# [17] = system: LOC_OS02G07810-cb001
# Procedure, shortened: as §1
# [18] = system: LOC_OS02G08530-cb003
# Procedure, shortened: as §1
# [19] = system: LOC_OS02G14120-cb001
# Procedure, shortened: as §1
# [20] = system: LOC_OS02G17970-cb001
# Procedure, shortened: as §1
# 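Further: purified Escherichia coli-expressed rice kinase domain construct.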
Structure (SMILES),thermal shift delta Tm [1] [°C],thermal shift delta Tm [2] [°C],thermal shift delta Tm [3] [°C],thermal shift delta Tm [4] [°C],thermal shift delta Tm [5] [°C],thermal shift delta Tm [6] [°C],thermal shift delta Tm [7] [°C],thermal shift delta Tm [8] [°C],thermal shift delta Tm [9] [°C],thermal shift delta Tm [10] [°C],thermal shift delta Tm [11] [°C],thermal shift delta Tm [12] [°C],thermal shift delta Tm [13] [°C],thermal shift delta Tm [14] [°C],thermal shift delta Tm [15] [°C],thermal shift delta Tm [16] [°C],thermal shift delta Tm [17] [°C],thermal shift delta Tm [18] [°C],thermal shift delta Tm [19] [°C],thermal shift delta Tm [20] [°C]
Oc1c(F)cc(-c2cnccc2-c2ccc(N3CCOCC3)cc2)cc1F,0.86,0.33,0.19,0.41,0.2,0.65,-0.24,0,0.36,-0.22,1.14,1.01,0.34,0.58,0.1,0.21,0.35,0.7,0.35,0.29
CN(C)C/C=C/C(=O)Nc1cc2c(Nc3ccc(F)c(Cl)c3)ncnc2cc1O[C@H]1CCOC1 [Afatinib (BIBW2992)],1.12,-0.19,4,0.13,2.91,-0.28,1.11,2.17,0.41,0.75,0.75,0.2,1,-0.22,-0.42,0.44,0.56,0.76,2.04,-0.15
CCCCCCCCCCCCCCCCOP(=O)([O-])OCC[N+](C)(C)C [Miltefosine],-6.86,-17.5,-2.68,-7.38,-3.1,-5.94,-5.77,-3.18,-3.78,-6.22,-11.3,-3.63,-6.31,-4.06,-4.33,-8.33,-3.73,-3.69,-6.59,-5.83
Cc1ncc(-c2ccnc(Nc3ccc(S(C)(=O)=O)cc3)n2)n1C(C)C,2.46,2.34,0.85,0.21,7.5,2.32,2.92,0.66,0.48,4.34,1.7,2.38,1.21,4.42,1.74,1.45,1.42,2.22,5.76,1.78
COc1cc2c(Oc3ccc(NC(=O)C4(C(=O)Nc5ccc(F)cc5)CC4)cc3F)ccnc2cc1OCCCN1CCOCC1,2.26,3.47,1.69,-0.35,1.69,0.4,0.45,6.85,0.19,4.66,0.61,1.45,0.58,0.93,3.45,2.5,1.74,1.31,7.45,0.62
CN1CCC(COc2cnc(-c3cccc(Cn4nc(-c5cccc(C#N)c5)ccc4=O)c3)nc2)CC1,0.33,0.27,0.17,-0.5,0.03,0.05,0.63,0.2,0.24,0.04,0.71,0.27,0.62,-0.13,-0.02,0.15,0.34,0.12,0.1,0.24
Cc1c(C(=O)Nc2ccc(Oc3ccnc4[nH]cc(-c5ccccc5)c34)c(F)c2)c(=O)n(-c2ccc(F)cc2)n1C,0.66,2.79,1.91,0.84,0.67,1.55,2.37,1.72,0.78,2.8,1.48,5.65,1.25,5.92,1.81,1.29,0.68,3.76,6.85,1.44
CC(C)NC[C@@H](C(=O)N1CCN(c2ncnc3c2[C@H](C)C[C@H]3O)CC1)c1ccc(Cl)cc1 [Ipatasertib (GDC-0068)],0.15,0.42,0.03,0.07,0.06,0.43,0.77,-0.11,0.32,0.26,0.44,0.84,1.12,0.25,0.25,0.4,0.82,0.31,-0.01,0.06
Cc1nc2ccc(-n3ncc(C(=O)c4cc5ccccc5[nH]4)c3N)cc2[nH]1,0.79,1.12,0.9,0,0.41,-0.17,0.82,1.08,0.05,1.9,-0.72,2.34,-0.42,1.52,2.11,0.1,0.91,1.17,0.03,1.37
COc1nccnc1NS(=O)(=O)c1ccc(NC(=O)/C=C/c2ccc([N+](=O)[O-])s2)cc1 [Necrosulfonamide],1.29,0.21,2.42,1.27,0.78,0.24,-1.55,0.84,-0.04,0.81,-1.39,1.46,1.17,0.16,0.36,-0.61,1.4,0.83,-0.66,2.48
CN1CCN(S(=O)(=O)c2ccc(-c3cnc(N)c(C(=O)Nc4cccnc4)n3)cc2)CC1,4.52,1.3,0.3,0.58,7.62,1.87,0.71,0.96,-0.02,1.17,1.13,1.53,1.31,0.13,0.5,1.05,0.28,1.13,2.21,-0.31
O=C1CCc2c(Oc3ccc4c(c3)[C@@H]3[C@H](O4)[C@H]3c3nc4cc(C(F)(F)F)ccc4[nH]3)ccnc2N1 [Lifirafenib (BGB-283)],1.01,3.41,2.3,1.54,5.38,1.8,0.61,1.85,0.55,2.71,2.04,3.33,1.67,8.07,1.66,0.46,1.17,1.38,2.67,2.49
CC#CC(=O)N1CCC[C@H]1c1nc(-c2ccc(C(=O)Nc3ccccn3)cc2)c2c(N)nccn12 [Acalabrutinib (ACP-196)],0.74,0.55,0.53,0.19,0.36,0.47,0.15,0.22,-0.06,-0.21,0.82,0.94,1.14,0.05,0.39,0.4,0.04,0.89,0.57,0.74
